# MLL AF4-AF9 inh = inhibitors of AF4 peptide binding to AF9, primary screen, biochemical, AlphaScreen, biotin-AF4 peptide, FLAG-AF9, single point; Protein AF-9 (Homo sapiens), P42568; inhibition, % at 10 µM; hit rate 0.47% among 350,000;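 active = every replicate reaching a set inhibition limit, whatever the replicate mean, cut at about 25% in these data; inconclusive = mean inhibition reaches that limit but some replicates miss it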
# Target sequence (P42568 whole entry, looked up): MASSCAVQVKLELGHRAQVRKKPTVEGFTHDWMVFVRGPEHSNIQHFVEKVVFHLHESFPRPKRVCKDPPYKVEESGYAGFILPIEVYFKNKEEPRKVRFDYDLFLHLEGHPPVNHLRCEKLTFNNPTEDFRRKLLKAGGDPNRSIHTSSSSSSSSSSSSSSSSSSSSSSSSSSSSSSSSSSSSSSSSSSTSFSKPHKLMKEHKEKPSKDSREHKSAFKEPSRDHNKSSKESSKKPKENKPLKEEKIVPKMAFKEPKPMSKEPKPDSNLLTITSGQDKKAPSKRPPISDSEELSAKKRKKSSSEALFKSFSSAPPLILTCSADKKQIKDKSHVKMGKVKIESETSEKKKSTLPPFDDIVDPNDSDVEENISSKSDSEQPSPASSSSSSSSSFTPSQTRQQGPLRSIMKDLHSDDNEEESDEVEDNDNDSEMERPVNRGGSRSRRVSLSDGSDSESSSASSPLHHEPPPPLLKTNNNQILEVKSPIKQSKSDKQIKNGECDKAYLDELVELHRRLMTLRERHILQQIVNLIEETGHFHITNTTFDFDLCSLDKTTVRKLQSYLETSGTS
# MITF TRPM1 HTS = activators of MITF-driven TRPM1 promoter reporter, primary screen, cell-based, SK-MEL-5, luciferase, single point | activation, % at 12.5 µM | SK-MEL-5 TRPM1-promoter luciferase, 24 h; % of positive control, neutral wells = 0 | hit rate 0.75% among 300,000 | AID 588334, 2011;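 active = mean activation of at least 80% with every replicate also reaching 80%; inconclusive = mean reaches 80% but some replicate falls short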
# esBAF inh = Bmi1 luciferase reporter increase in mESCs, primary screen, esBAF inhibitor project, mouse ES cells, Bmi1 luciferase knock-in, single point; 24 h; 100% = twice the neutral-well signal; reporter increase, % at 12.5 µM; hit rate 2% among 350,000; AID 602393, 2012; in the data active = activation above about 40%; inconclusive = no clear call, values can overlap the other calls;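 note: a rise in the Bmi1 reporter signal indicates esBAF inhibition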
# SMARCA2 activ = SMARCA2 (BRM) function activators, primary screen, cell-based, luminescence, high throughput | MG213 cells, MMTV-luciferase reporter, dexamethasone, overnight | activation, % at 9.1 µM | hit rate 1% among 370,000 | AID 652017, 2013; in the data active = activation above about 7.8%
# FGF22 binding = binders of human FGF22 protein, primary screen, FGF22 synaptogenesis inhibitor project, biophysical, thermal shift, single point; Fibroblast growth factor 22 (Homo sapiens), Q9HCT0; recombinant FGF22 thermal shift, SYPRO orange fluorescence; percent of sucrose octasulfate shift, DMSO zero; activity (Tm shift, normalised), % at 9.99 µM; hit rate 1.5% among 340,000; AID 651658, 2012;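 active = mean Tm shift, scaled 0 neutral to 100 positive control, at about 1.3% or above, every replicate too, limit read from the data; inconclusive = no clear call, values can overlap the other calls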
# Wnt bcat act = Wnt/beta-catenin pathway activators, primary screen, cell-based, plate reader, single point; hit rate 1.2% among 300,000; AID 743398, 2014; Wnt/beta-catenin reporter cell assay, activator; activation, % at 9.35 µM; in the data active = activation above about 30%, passing the limit was not always enough; inconclusive = no clear call, values can overlap the other calls
# SMARCA2 act conf = SMARCA2 (BRM) function activators, confirmation, cell-based, luminescence, triplicate; activation, % at 9.1 µM; hit rate 30% among 3,500; shares compounds with SMARCA2 activ; MG213 cells, MMTV-luciferase with dexamethasone, overnight; MG213 cells expressing E1A, Rb sequestered; DMSO wells 0%, reference activator 100%;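 active = activation above its plate's cutoff, the mean activation of tested wells plus 3 SD, cut at about 7.9% in these data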
# GAL4-VP16 Luc = GAL4-VP16 luciferase reporter activation, counter-screen for SMARCA2 (BRM) activator project, cell-based, pG5luc, luminescence, high throughput | shares compounds with SMARCA2 activ | HEK293 GAL4-VP16 pG5luc reporter; scaled: DMSO wells 0%, SAHA wells 100% | activation, % at 9.1 µM | hit rate 41% among 3,500;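 active = activation above the solvent-only control well mean plus 3 SD, averaged across control plates, cut at about 5.2% in these data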
# Numbers stand for hits; i = inactive; ? = inconclusive; nt = no result shown. Rows were chosen to be rich in hits. Some 4.3% of all compounds tested hit in one or more screens of this group.
SMILES,MLL AF4-AF9 inh,MITF TRPM1 HTS,esBAF inh,SMARCA2 activ,FGF22 binding,Wnt bcat act,SMARCA2 act conf,GAL4-VP16 Luc
CCOC(=O)c1c(C)[nH]c(N=Nc2ccc(OC)cc2)c1C,i,129.0,nt,9.3,i,53.7,i,7.7
NC(=O)c1sc2nc(-c3ccccc3)ccc2c1N,i,i,77,8.1,i,i,i,10
CCc1ccc(OCC(=O)Nc2ncn[nH]2)cc1,i,i,i,8.1,i,i,11,8.7
C(=C\n1nnc2ccccc21)/c1ccccn1,i,i,i,8.7,i,34,i,10
Cc1nnc(SCC(=O)NNC(=O)c2ccco2)n1-c1ccccc1,i,i,i,i,i,i,nt,nt
N=C1/C(=C/c2cccs2)C(=O)N=C2SN=C(SCc3ccccc3)N12,nt,i,i,i,nt,nt,nt,nt
Cc1ccc2c(c1)C(c1ccncc1)=NNC(c1ccccc1)=N2,i,i,i,i,i,i,nt,nt
C[C@@H]1CN([C@@H](C)CO)C(=O)c2cc(NS(=O)(=O)c3cn(C)cn3)ccc2O[C@@H](C)CCCCO[C@@H]1CN(C)C,i,nt,nt,nt,i,nt,nt,nt
Cn1c(CN2CCOCC2)nnc1SCc1ccccc1,nt,i,i,i,nt,i,nt,nt
Clc1ccc2nc(-c3cccc(Br)c3)c(Cc3ccsc3)n2c1,i,nt,i,8.9,i,i,i,i
O=C(NCC(F)(F)F)[C@H]1[C@H](CO)[C@H]2Cn3c(cccc3=O)[C@H]2N1C(=O)C1CC1,i,nt,i,nt,i,nt,nt,nt
CCOCCCNC(=O)C(c1ccccc1)N(Cc1cccs1)C(=O)CNC(=O)c1ccccc1 (stereo not drawn),i,i,i,8.7,i,i,i,i
CC(C)NC(=O)N(C)C[C@@H]1OCCCC[C@@H](C)Oc2ccc(NS(=O)(=O)c3cn(C)cn3)cc2C(=O)N([C@H](C)CO)C[C@@H]1C,i,nt,i,nt,i,nt,nt,nt
CCOc1ccc(N2C(=O)CC(SCCN)C2=O)cc1 (stereo not drawn),nt,nt,i,14.3,nt,33.9,7.8,9.6
O=C(/C=C/NNC(=O)c1ccccc1)c1ccccc1,nt,i,i,i,nt,nt,nt,nt
O=C(NC(c1ccc(Cl)cc1)c1cc(Cl)c2cccnc2c1O)c1cccnc1 (stereo not drawn),nt,i,nt,i,nt,i,nt,nt
O=C(Nc1ccccc1)Nc1nccs1,nt,nt,nt,9.0,nt,nt,i,i
COc1ccc(Nc2nc(C)c(-c3ccccc3)s2)cc1,nt,i,nt,10.6,nt,nt,i,5.9
CC1(C)CC(=O)C=C(Nc2ccccc2NC(=O)c2cc(Cl)ccc2F)C1,nt,nt,nt,9.2,nt,nt,i,i
CN(C)CCCNC(=O)c1ccccn1,nt,i,i,8.4,nt,i,i,i
COc1cccc(S(=O)(=O)N(C)C[C@H]2Oc3cc(C4=CCCCC4)ccc3S(=O)(=O)N([C@H](C)CO)C[C@H]2C)c1,nt,nt,i,nt,nt,nt,nt,nt
COCC(=O)Nc1ccc2c(c1)OC[C@@H](C)N(C(=O)COC)C[C@@H](C)[C@H](OC)CN(C)C2=O,i,nt,i,nt,i,nt,nt,nt
Cc1cc(C(=O)COC(=O)c2ccc(NC(=O)CC#N)cc2)c(C)n1-c1ccc(OC(F)F)cc1,i,i,nt,i,i,i,nt,nt
CC(=O)N1[C@@H]2Cn3c(cccc3=O)[C@H]1[C@@H](C(=O)NC1CCCC1)[C@@H]2CO,i,nt,i,nt,i,nt,nt,nt
N/C(=N\OC(=O)COc1ccccc1Cl)c1ccccn1,nt,i,nt,i,nt,nt,nt,nt
SMILES,MLL AF4-AF9 inh,MITF TRPM1 HTS,esBAF inh,SMARCA2 activ,FGF22 binding,Wnt bcat act,SMARCA2 act conf,GAL4-VP16 Luc
CCC(C(=O)Nc1ccc2c(c1)OCCO2)n1nnc2ccccc2c1=O (stereo not drawn),i,88,59,8.7,i,i,i,6.1
N#CCC(=O)Nc1nc(-c2ccc3c(c2)OCCO3)cs1,i,i,nt,i,i,i,nt,nt
COc1ccc(C=C2C(=O)OC(C)(C)OC2=O)cc1OC,i,i,i,i,i,i,nt,nt
CCN(CC)CCn1c2ccccc2c2cnc(N)c(C#N)c21,nt,i,nt,47,nt,nt,71,i
C[C@@H]1CN([C@H](C)CO)C(=O)c2cc(NS(=O)(=O)c3ccc(Cl)cc3)ccc2O[C@@H]1CN(C)C(=O)Nc1ccc(C(F)(F)F)cc1,nt,nt,i,nt,nt,nt,nt,nt
Cc1cc2oc3cc(NCCC4CCCN4C)ccc3c(=O)c2cc1C (stereo not drawn),i,i,i,8.8,i,i,21,8.7
COc1ccccc1CCC[C@H](CCS(=O)(=O)C(C)C)CC1CCCCC1,nt,nt,nt,i,nt,nt,nt,nt
COC(=O)c1ccc(C(=O)NN)cc1,i,nt,i,i,i,i,nt,nt
COc1ccc(C(=O)N/N=C(\C)Cn2cnc([N+](=O)[O-])n2)cc1,i,i,i,12.8,i,i,i,i
CCCC(=O)O[C@]1(C(=O)COC(C)=O)CC[C@H]2[C@@H]3C[C@H](F)C4=CC(=O)C=C[C@]4(C)[C@@]3(F)[C@@H](O)C[C@@]21C,i,i,i,11,i,i,i,i
C[C@@H]1CN([C@@H](C)CO)C(=O)Cc2cc(N(C)C)ccc2O[C@@H]1CN(C)Cc1ccccc1,i,nt,i,nt,i,nt,nt,nt
C=CCc1cc(Cl)ccc1OCCNCCCOC,nt,i,nt,11,nt,i,i,i
COc1ccc(C(O)c2ncc(-c3ccccc3F)[nH]2)cc1 (stereo not drawn),i,nt,i,i,i,i,nt,nt
CC(=O)Nc1ccc2c(c1)C(=O)c1ccccc1C2=O,nt,nt,i,9.4,nt,nt,19,11
C[C@H]1CN([C@@H](C)CO)S(=O)(=O)c2ccc(-c3ccccc3)cc2O[C@@H]1CN(C)C(=O)Cc1ccccc1,i,nt,i,nt,i,nt,nt,nt
CCOc1ccc(NC(=S)Nc2cccc3cnccc23)cc1,nt,i,nt,i,nt,i,nt,nt
Cc1ccc(-c2nc3ccccc3c(=O)o2)cc1,i,i,i,i,i,i,nt,nt
O=C(CSc1nnc(NC2CC2)s1)c1ccc[nH]1,i,i,nt,12.0,i,i,10.3,7.3
CCCSc1nc2sc3c(c2c(=O)[nH]1)CC(C)CC3 (stereo not drawn),i,i,nt,i,i,i,nt,nt
O=C(NC(=S)Nc1cccc(O)c1)c1ccco1,i,i,i,9.1,i,i,i,7.6
O=c1[nH]c2ccccc2nc1-c1cccs1,nt,nt,68.1,8.2,nt,42.8,8.6,i

# Compound activity: PubChem BioAssay, several laboratories
